According to the OligoGym collection:

The sequences below were run against NEK11 (assay: pooled miR-30 sensor sort-seq; sequence = guide strand). Settings: shRNA.
Also: reference of the scale not given here.

Row | Sequence | sensor-assay potency score (higher = more potent)
1 | TAAGTCTCGATGAAGTATCCTC | -0.275
2 | TATATGAGCAGCCTCCTTCTGA | -0.668
3 | TTCGCTAGCATTCTGATGCCTT | 0.204
4 | ATGGAGTACATCAACACTCAGC | -1.37
5 | TTTGTGTCTAGAGAAGTGCAAC | -1.07
6 | TTAGGTTCTGTAGCTGCTCATC | -0.837
7 | TTAGAAGTCGAGAAACTCCAAA | -0.797
8 | TTTTGTTGAAGCACGTATCTTC | 0.706
9 | TTCTCTGGTCTTTCTAACGCTA | -0.53
10 | TTCCTGAATTTTATCGTCCAGA | -0.793
11 | TTTTCTGTACTTCTGACAGTGC | -0.562
12 | TACATCAACACTCAGCTGCTGA | -0.0516

The sequences below were run against NEK7 in the same assay as above. Settings: shRNA.

Row | Sequence | sensor-assay potency score (higher = more potent)
13 | TATATCTCTATGCATGACTCTT | -0.469
14 | TCTCATATAGTAGACAGCCAAG | -1.88
15 | TTGAGCTGAAAAACCGGCCAAG | -1.05
16 | TAAACATAGGTGACGTCTGGTC | -1.09
17 | TAATGAACACATTAGCTGGTTT | -0.362
18 | TAGGTCGCCAGCATCTGCTAGT | -0.288
19 | TTTTCATGTATTCTCTCTGGAG | -0.779
20 | TTAGCTGGTTTTATATCTCTAT | -0.684
21 | TAGTTCATTATCTTCAATGAAT | -1.2
22 | TCTATCTTCTTACACAGTGAGT | -1.04
23 | TAAACTTCACTAAATTGTCCGC | -0.329
24 | TTAAAATGCTTGATCATTCTGG | 0.745
